The whole screen tested about 310,000 compounds, of which about 14,000 (4.5%) showed an effect of 50% or more. The effect is printed as a negative number. The list comes from a sample in which strong results are over-represented; it also holds similar structures and randomly drawn compounds.
Target: human ether-à-go-go-related gene (hERG) potassium channel (human, UniProt Q12809)
Assay: primary screen, population patch clamp on CHO cells stably expressing hERG; higher = less effect of the substance
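Note: peak tail current of the secondary pulse compared with the same well before compound.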

Chain of human ether-à-go-go-related gene (hERG) potassium channel (Q12809 whole entry, looked up): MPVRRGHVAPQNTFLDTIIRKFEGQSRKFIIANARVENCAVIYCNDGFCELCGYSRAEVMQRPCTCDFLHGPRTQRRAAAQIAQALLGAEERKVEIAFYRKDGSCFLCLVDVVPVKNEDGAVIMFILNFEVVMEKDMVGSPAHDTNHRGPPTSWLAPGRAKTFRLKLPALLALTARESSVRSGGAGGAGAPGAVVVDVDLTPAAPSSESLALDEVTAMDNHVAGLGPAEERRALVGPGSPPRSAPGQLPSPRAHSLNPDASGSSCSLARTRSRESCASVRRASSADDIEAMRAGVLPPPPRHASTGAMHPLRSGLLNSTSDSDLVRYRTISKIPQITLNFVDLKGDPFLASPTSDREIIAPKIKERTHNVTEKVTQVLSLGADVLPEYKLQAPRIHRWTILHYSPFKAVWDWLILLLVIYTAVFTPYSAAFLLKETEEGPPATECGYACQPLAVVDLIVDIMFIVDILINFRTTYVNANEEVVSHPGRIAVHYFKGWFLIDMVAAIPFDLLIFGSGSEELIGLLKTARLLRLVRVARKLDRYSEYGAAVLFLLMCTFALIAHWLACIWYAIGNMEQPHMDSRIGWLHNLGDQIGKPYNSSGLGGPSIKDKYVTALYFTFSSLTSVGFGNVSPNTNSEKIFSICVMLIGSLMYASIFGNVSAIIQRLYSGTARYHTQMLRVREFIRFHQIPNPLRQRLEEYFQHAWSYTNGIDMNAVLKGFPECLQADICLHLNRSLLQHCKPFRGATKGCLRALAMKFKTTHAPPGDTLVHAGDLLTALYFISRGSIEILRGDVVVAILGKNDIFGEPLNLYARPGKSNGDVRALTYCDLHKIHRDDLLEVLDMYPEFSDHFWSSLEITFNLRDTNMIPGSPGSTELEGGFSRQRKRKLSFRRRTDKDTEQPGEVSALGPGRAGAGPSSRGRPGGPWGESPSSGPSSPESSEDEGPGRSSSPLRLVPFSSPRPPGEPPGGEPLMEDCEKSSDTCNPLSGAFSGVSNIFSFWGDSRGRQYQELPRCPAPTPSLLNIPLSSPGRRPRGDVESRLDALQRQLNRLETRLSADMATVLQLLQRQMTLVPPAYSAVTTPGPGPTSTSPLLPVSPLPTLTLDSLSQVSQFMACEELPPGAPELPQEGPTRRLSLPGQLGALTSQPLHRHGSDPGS

| Structure (SMILES) | hERG current change (%, negative = inhibition) at 10uM [%] |
| --- | --- |
| COc1ccccc1CNC(=O)Cn1ccc2cc(S(=O)(=O)N3CCCC3)ccc21 | -3.32 |
| CCn1c2ccccc2c2nnc(SCCN3CCCCC3)nc21 | -39.1 |
| CCCCn1c(N)c(N(CCC(C)C)C(=O)C2=NN(c3cc(C)ccc3C)C(=O)CC2)c(=O)[nH]c1=O | -1.89 |
| O=C(C1CCN(c2nnc(-n3cccc3)s2)CC1)N1CCc2ccccc2C1 | -60.3 |
| CC1CN(c2nc(Nc3ccccc3)nc(N)c2[N+](=O)[O-])CC(C)O1 (centres unmarked) | -22.2 |
| COc1ccc(N(CC(=O)NCc2cccnc2)S(=O)(=O)c2ccc(C)c([N+](=O)[O-])c2)cc1 | -36.6 |
| CC1CCC(NC(=O)c2cc(C3CC3)nn2-c2ccccc2)CC1 (centres unmarked) | -34.9 |
| Cc1cc(C(=O)NCCCOC(C)C)c2ccccc2n1 | -7.22 |
| Cc1ccccc1C1CC(c2ccc(F)cc2)Nc2nc(N)nn21 (centres unmarked) | -27.2 |
| Cc1cc(=O)n2nc(N3CCC(C(=O)NCc4ccco4)CC3)sc2n1 | 17.9 |
| O=C(Cn1cc2c(n1)CCCCC2)NC1CCN(Cc2ccccc2)CC1 | -58.5 |
| O=C(Nc1ccccc1Cl)c1cnccn1 | 2.9 |
| COc1ccc(C2C3=C(CCCC3=O)N(CC(=O)O)C3=C2C(=O)CCC3)cc1Cl | 23.8 |
| COc1ccc(C(=O)CSc2nnc(CN3CCCCC3)n2-c2ccc(F)cc2)cc1OC | 6.33 |
| COc1ccccc1NC(=O)C1=C(C)Nc2nnnn2C1c1ccncc1 (centres unmarked) | -12.4 |
| C=C(C)Cn1c(N2CC(C)CC(C)C2)nc2c1c(=O)[nH]c(=O)n2C (centres unmarked) | 2.46 |
| O=C(NN1CCOCC1)c1ccc(F)cc1 | 1.47 |
| Cc1cccc(OCC(=O)OCC(=O)c2c(N)n(C)c(=O)n(C)c2=O)c1 | -13.1 |
| COc1ccccc1C(=O)C1CCCN(Cc2cccc3nccnc23)C1 (centres unmarked) | -67.4 |
| COc1ccc(C(CCNCc2ccc(N(C)C)cc2)c2ccccc2OC)cc1 (centres unmarked) | -71.1 |
| CN(CCc1ccccn1)C(=O)Nc1ccc(Cl)cc1 | 6.31 |
| Cc1nc(SCc2c(Cl)cccc2Cl)nc(OC(=O)N(C)C)c1C | -4.32 |
| CN(C)S(=O)(=O)c1ccc(C(=O)N2CC(=O)Nc3ccc(F)cc3C2c2ccc(F)cc2)cc1 (centres unmarked) | -21 |

| Structure (SMILES) | hERG current change (%, negative = inhibition) at 10uM [%] |
| --- | --- |
| O=C(COC(=O)CCCN1C(=O)c2cccc3cccc(c23)C1=O)Nc1ccc(Cl)cc1 | 3.07 |
| Cc1ccccc1C(=O)NC(=S)Nc1ccccc1[N+](=O)[O-] | 18.1 |
| CCOc1ccc(N2C(=O)c3ccc(C(=O)OCC(=O)N(CC)C4CCS(=O)(=O)C4)cc3C2=O)cc1 (centres unmarked) | -22.3 |
| O=C(C[n+]1ccccc1)Nc1nc2ccccc2s1.[Cl-] | 0.223 |
| S=C(NCCCc1ccccc1)Nc1ccc(Br)cc1 | 17.9 |
| O=C(NCc1ccco1)C1CCN(c2nc3ccccc3n2Cc2ccccc2F)CC1 | -66.2 |
| CCCCCCCNC(=O)C1(CC2CC(c3cccc(Br)c3)=NO2)CCN(C(=O)c2ccccc2)CC1 (centres unmarked) | -71 |
| O=C(NC(=S)Nc1ccc(N2CCOCC2)cc1)c1cncc(Br)c1 | 19.5 |
| CC(/C=N/NC(=O)c1ccncc1)=C\c1ccccc1 | 9.78 |
| COc1ccc(-c2nnc(SCC(=O)NCc3cccs3)n2CC(C)C)cc1 | -15.2 |
| Nc1c(N(CCC2=CCCCC2)C(=O)COc2ccc(F)cc2)c(=O)[nH]c(=O)n1Cc1ccccc1 | -6.12 |
| CCOC(=O)c1nn(-c2ccc(Cl)cc2)c(=O)c(C#N)c1C | 5.94 |
| Cc1ccc(C(=O)NCCCN2CCN(CCCNC(=O)c3ccc(C)cc3)CC2)cc1 | -67.5 |
| Cc1ccc(C(=O)CCC(=O)N2CCN(c3ccc(F)cc3)CC2)cc1 | -10.1 |
| COC(=O)C1=C(C(=O)OC)[C@@H]2N(C)c3ccccc3[C@@]23C[C@@H](C(=O)OC)N=C3N1 | -2.81 |
| O=C(CSc1nnnn1-c1ccc(O)cc1)Nc1ccc(N2CCOCC2)c(Cl)c1 | -1.58 |
| CC1(C)CC(=O)/C(=C(/O)Cc2ccccc2)C(=NCCc2ccccc2)C1 | -45.2 |
| CCCOc1ccc(S(=O)(=O)N2CCCC2)cc1[N+](=O)[O-] | -30.1 |
| O=C(C1=C[C@@H](c2coc3ccccc3c2=O)C[C@@H](OCCCCO)O1)N1CCOCC1 | 7.47 |
| O=C(CSc1nnc(-c2ccccc2Cl)o1)Nc1ccccn1 | 14.9 |
| Cc1cc(Nc2ccc(O)cc2)n2c(nc3ccccc32)c1C#N | 16.6 |
| OCC1(Cc2ccccc2)CCN(Cc2cc3ccccc3o2)CC1 | -51.7 |
| Cc1sc2nc(CN3CCCC3)nc(Cl)c2c1C | -4.03 |

| Structure (SMILES) | hERG current change (%, negative = inhibition) at 10uM [%] |
| --- | --- |
| CCCOc1ccc(C2(C(=O)O)CCCC2)cc1 | 6.16 |
| N#CCCn1cc(C(=O)O)c(-c2cc3ccccc3o2)n1 | 24.6 |
| COC(=O)COc1ccc2c(=O)c(Oc3ccccc3Br)coc2c1 | 14 |
| COc1ccc(C(NC(=O)C2C3C=CC(C3)C2C(=O)O)c2ccccc2)cc1 (centres unmarked) | -4.58 |
| COc1ccc(CCNC(=S)NC2CCN(Cc3ccccc3)CC2)cc1OC | -39.1 |
| Br.CCCn1c(=N)n(CC(=O)c2ccc(OCC(=O)OC)cc2)c2ccccc21 | -52.7 |
| O=C(c1ccco1)N1CCN(Cc2cc(=O)c(OCc3ccccc3Cl)co2)CC1 | -56.2 |
| CC(C)(C)c1ccccc1NC(=O)COC(=O)CN1C(=O)NC2(CCCC2)C1=O | 15.8 |
| O=C(NCCCCNC(=O)c1ccc(F)cc1)c1ccc(F)cc1 | 13.3 |
| O=C(Cc1ccc(Cl)cc1)NCCS(=O)(=O)N1CCN(c2ccccc2F)CC1 | -10.6 |
| CC(=O)N1CCN(c2ccc(NC(=O)c3cccc(Cl)c3)cc2)CC1 | -7.02 |
| CCCn1c(N)c(N2CCCCC2)c(=O)n(CC(=O)Nc2ccccc2C)c1=O | 14.6 |
| COc1ccc(Br)cc1CNc1ccc(S(N)(=O)=O)cc1 | -14.1 |
| COc1cc(OC)cc(-c2cc3nc(C)c(CCC(=O)Nc4nc(C)cs4)c(C)n3n2)c1 | 10 |
| NC(=O)CC(NC(=O)Cc1ccc(Br)cc1)c1ccc(NCc2ccc(F)c(F)c2)c([N+](=O)[O-])c1 (centres unmarked) | -1.71 |
| CCCCC1(CCCC)C(=O)NC(=Nc2cccc(C)c2)NC1=O | 0.0469 |
| O=C(OCn1nnc2ccccc2c1=O)c1cc(-c2ccccc2Cl)nc2ccccc12 | 12.8 |
| O=C(NCc1ccccc1Cl)C1CCN(S(=O)(=O)N2CCCC2)CC1 | 12.5 |
| CCOC(=O)C1(CCc2ccccc2)CCN(Cc2ccc(OC)cc2)CC1 | -77.5 |
| Cc1nn(-c2ccccc2)c(N2CCCCC2)c1/C=N/NC(=O)c1ccncc1 | 7.3 |
| CCCN(CCC)S(=O)(=O)c1cc(Br)cc2c1N(C(=O)CC)CC2 | -2.75 |
| CC(=O)N1CCN(C(=O)c2cc(-c3ccc(C)o3)nc3ccccc23)CC1 | -10.1 |
| Cc1sc2nc(CN3CCCCC3)nc(Nc3ccc4c(c3)OCCO4)c2c1C | -85.8 |

| Structure (SMILES) | hERG current change (%, negative = inhibition) at 10uM [%] |
| --- | --- |
| O=S(=O)(N1CCCCC1)N1CCN(c2cc(Cl)ccc2Cl)CC1 | 15.2 |
| CSc1cccc(NC(=S)N2CCC(N(C)C3CCCCC3C)CC2)c1 (centres unmarked) | -58.2 |
| COc1ccc(NC(=O)CN2CCN(C(=S)NC3CCCC3)CC2)cc1 | -39.1 |
| CC(C(Sc1ccccc1N)c1ccccc1)[N+](=O)[O-] (centres unmarked) | 7.82 |
| CCCN1CCC(N(CCc2ccccc2)Cc2ccccc2)CC1 | -72.2 |
| COCCOc1cc(NC(=O)c2cccc(OC)c2)c(Cl)cc1Cl | 6.22 |
| COc1c(C)cc(C(=O)C2CCCN(C3CCOCC3)C2)cc1C (centres unmarked) | -15.2 |
| COc1cc2c(cc1OC)CN(C(=O)c1cc(C3CC3)nn1-c1ccccc1)CC2 | -56.2 |
| O=c1[nH]c2cc3c(cc2cc1C(c1nnnn1C1CCCC1)N1CCSCC1)OCCO3 (centres unmarked) | 13.6 |
| CC(C)c1ccc(/C=C(\NC(=O)c2ccccc2)C(=O)NCCN2CCOCC2)cc1 | -61 |
| C/C(=N\Nc1ccc(C)c(Cl)c1)c1ccncc1 | 24.8 |
| CCn1nc(C(=O)N2CCc3ccccc3C2)c2ccccc2c1=O | -13.6 |
| O=C(CCc1ccccc1)N1CCN(c2ccc(F)cc2)CC1 | -23 |
| COC(=O)c1ccc(N2CCN(CC(=O)c3ccc(C)cc3)CC2)c([N+](=O)[O-])c1 | -65 |
| COc1ccc(CNCc2ccc3ccccc3c2)c(OC)c1.O=C(O)C(=O)O | -68.3 |
| Cc1cc(C)nc(SCCCNCc2ccccc2)n1.Cl | -3.19 |
| O=[N+]([O-])c1ccc(Nc2ccccn2)c([N+](=O)[O-])c1 | -4.46 |
| CC(c1ccco1)N(C(=O)c1ccccc1NS(=O)(=O)c1ccc(Cl)c([N+](=O)[O-])c1)c1ccccn1 (centres unmarked) | -6.14 |
| COc1ccc(Cn2c(=O)c3[nH]cnc3n(-c3ccccc3C)c2=O)cc1 | 7.7 |
| COc1ccc(S(=O)(=O)N(C)CC(=O)NCc2cccnc2)cc1 | -31.8 |
